In PubChem BioAssay AID952 (NMMLSC, 2007) one finds inhibition data, which are given here for 100 compounds.

Hit rate of the full screen: of about 190,000 compounds, about 45 (0.02%) were called active. Only a sample is shown. A number with no mark means an inactive call. Cut-off read from the data, not from the text of the source: active = inhibition above about 40%.

This experiment deals with Bcl-2-like protein 2 (Homo sapiens) (UniProt Q92843). Briefly: inhibitors of Bim binding to Bcl-W, primary screen, biochemical, multiplexed, bead-based flow cytometry (AID 952).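 Note: 0% = bound tracer without compound and 100% = peptide blocker; higher means less fluorescent Bim peptide bound to Bcl-W beads.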 Particulars: Bim peptide-Bcl-W binding, at 10 µM, stronger effect = higher value.
Bcl-2-like protein 2 (Homo sapiens), sequence (Q92843 whole entry, looked up): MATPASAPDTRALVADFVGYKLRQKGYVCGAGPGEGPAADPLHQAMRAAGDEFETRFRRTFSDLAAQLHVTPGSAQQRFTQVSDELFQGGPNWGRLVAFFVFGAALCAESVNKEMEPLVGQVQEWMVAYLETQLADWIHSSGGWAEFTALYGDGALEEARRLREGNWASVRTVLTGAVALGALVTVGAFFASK
In the case of `CCOC(=O)NC(=O)/C(C#N)=C\c1ccccc1`, the inhibition is -2%.

For the compound `Cc1cc(C)cc(NC(=O)N2CCCCCCC2)c1`, the inhibition was 0%.

`Cc1[nH]c2ccccc2c1C(=O)COC(=O)c1c(-c2ccccc2)noc1C`: the inhibition was -1%.

Turning to `COc1cc(SC#N)ccc1N=Cc1c(C)[nH]n(-c2ccc(C)cc2)c1=O`, the inhibition is 6%.

`O=C(NCc1ccccc1)C1CCCN(c2nc3ccsc3c(=O)s2)C1` (stereo not given): the inhibition was -4%.

Consider `CCN(CC)CC(=O)Nc1sc2c(c1C(=O)c1ccccc1C)CCC2`, for which the inhibition was 0%.

With `O=C(Nc1nnc(-c2ccco2)o1)c1ccc(S(=O)(=O)N2CCOCC2)cc1`, the inhibition was 0%.

As for `Cc1nc(N2CCOCC2)sc1C(=O)NN`, the inhibition is 0%.

For `CC1CCN(C(=S)c2cccc([N+](=O)[O-])c2)CC1`, the inhibition was 0%.

With `N/C(=N\OC(=O)CCCC(=O)O)c1ncc(C(F)(F)F)cc1Cl`, the inhibition is -1%.

Take `Cc1ccc(SC(C)C(=O)NCc2ccc(F)cc2)cc1` (stereo not given): the inhibition was 0%.

As to `Cc1ccc(Nc2cc(C)nc3c(C)ccc([N+](=O)[O-])c23)cc1`, the inhibition was 0%.

With `N#Cc1c(NC(=O)c2ccc(N3CCOCC3)c([N+](=O)[O-])c2)sc2c1CCCC2`, the inhibition was -4%.

On to `Cc1cc(C)nc(-n2nc(C)cc2NC(=O)c2ccc(F)cc2F)n1`, for which the inhibition was 1%.

With `CCc1nn(CCCN2CCN(c3cccc(Cl)c3)CC2)c(=O)n1CCOc1ccccc1`, the inhibition was -5%.

In the case of `C/C(=N/N1CCN(Cc2cccc3ccccc23)CC1)c1cccnc1`, the inhibition was 0%.

In the case of `O=C1CC(c2cccc(Cl)c2)CC(O)=C1C=Nc1ccccc1` (stereo not given), the inhibition is -5%.

On to `Cc1cnc(C(=O)OCC(=O)N2CCc3ccccc32)cn1`, for which the inhibition was 0%.

As for `CC(=O)C1(C)N(O)C(C)(C)C(c2cccs2)=[N+]1[O-]` (stereo not given), the inhibition was 0%.

As for `O=C(OCC(=O)c1cccs1)c1ccc([N+](=O)[O-])o1`, the inhibition was 0%.

As to `O=C(CCl)N(Cc1cccc([N+](=O)[O-])c1)c1cccc(Cl)c1`, the inhibition is 1%.

Consider `c1ccc2c(c1)OCCOCCOCCO2`, for which the inhibition is 0%.

For `CCOc1cccc2c1OC1(CCCCC1)N1N=C(c3cccnc3)CC21` (stereo not given), the inhibition was -4%.

With `CCCC(=O)Nc1ccc(C(=O)N/N=C/c2ccc[nH]2)cc1`, the inhibition is -5%.

With `Cc1ccc(S(=O)(=O)N(C)C)cc1NC(=O)COC(=O)c1c(C)noc1C`, the inhibition was 0%.

For the compound `Cc1cc(/C=N/NC(=O)c2cccnc2)c(C)n1CC(C)C`, the inhibition is 1%.

Regarding `CC(=O)Nc1ccc(NC(=O)CSc2nnc(COc3ccccc3C)n2CC2CCCO2)cc1` (stereo not given), the inhibition is -2%.

As to `Cc1cc(C)n2nc(C(=O)N3CCN(Cc4ccc5c(c4)OCO5)CC3)nc2n1`, the inhibition is -2%.

As for `C/C(=N/Nc1ccc(Cl)cc1)c1cnnc(-c2ccccc2)n1`, the inhibition was -1%.

Consider `O=C(O)/C=C/C(=O)NNc1ccc([N+](=O)[O-])cc1`, for which the inhibition was 5%.

With `CCOC(=O)c1cccc(NC(=O)CCOc2ccccc2)c1`, the inhibition was -1%.

`O=C(Cn1nnc2ccccc2c1=O)NCc1ccc(Cl)cc1`: the inhibition is -1%.

Consider `CSc1nc2ccccc2c(=O)n1Cc1ccc(F)cc1`, for which the inhibition was 0%.

For `COc1ccc(NC(=S)NCC2CCN(c3ccc(OC)cc3)C2)cc1` (stereo not given), the inhibition is 0%.

On to `CCOc1ccc(N2C(=O)/C(=C/c3ccc(C)o3)N(C)C2=S)cc1`, for which the inhibition is 4%.

As to `O=c1[nH]n2c(-c3ccccc3)nc(O)c2c2ccccc12`, the inhibition is -1%.

For the compound `COc1ccc(C(C(=O)NC2CCCCC2)N(C(=O)CCl)c2ccccc2Cl)cc1` (stereo not given), the inhibition was 0%.

On to `OC(CNCc1ccc(Cl)c(Cl)c1)c1ccccc1` (stereo not given), for which the inhibition is 0%.

With `O=C(COc1ccc(Cl)cc1[N+](=O)[O-])N1CCCCC1`, the inhibition is 3%.

In the case of `Cc1nccn1CC(=O)N/N=C/c1ccc(O)c(O)c1`, the inhibition was -5%.

Take `CN(Cc1nc2ccc(F)cc2[nH]1)Cc1nc(CC2CC2)no1`: the inhibition is -6%.

Consider `Nc1nnc(SCC(=O)OCc2ccc(Cl)c(Cl)c2)s1`, for which the inhibition was 3%.

On to `CN(C)CCOc1cccc(Br)c1`, for which the inhibition was -3%.

In the case of `Clc1cc(-c2ccc(/C=N/n3cnnc3)o2)ccc1Br`, the inhibition was 0%.

On to `CCC(=O)N(Cc1cc2ccccc2[nH]c1=O)c1ccc(OC)cc1`, for which the inhibition was 0%.

Regarding `CCOC(=O)c1cnc2c(c(C)nn2CC)c1Cl`, the inhibition is -1%.

Consider `CN(C)/N=C/c1cn(-c2ccccc2)nc1-c1cccnc1`, for which the inhibition was 1%.

For `Cc1cc(C)n(-c2ccc(C(=O)O)cc2[N+](=O)[O-])n1`, the inhibition was 0%.

`CCCCNC(=O)C1CCC(CNS(=O)(=O)c2ccc(NC(C)=O)cc2)CC1` (stereo not given): the inhibition is 1%.

`C=CCn1c(=NC(=O)c2cccs2)sc2cc(NC(C)=O)ccc21`: the inhibition was 0%.

Turning to `O=C(NNC(=S)NCc1ccccc1)c1ccc(OC(F)F)cc1`, the inhibition is 1%.

With `CC(=O)c1cccc(-n2nnnc2SCC(=O)NNC(=O)C2CCCCC2)c1`, the inhibition is 0%.

In the case of `CC(=O)c1cc(C#N)c(SCC(=O)Nc2nccs2)nc1C`, the inhibition is -1%.

Turning to `COCCNC(=O)c1ccc(-n2c(SCc3cccnc3)nc3ccccc3c2=O)cc1`, the inhibition was -4%.

In the case of `CCCCN(CC)CCNC(=O)CCNC(=O)Cn1ccc2ccccc2c1=O`, the inhibition was -2%.

For the compound `CCN(CC(=O)NCc1cccs1)S(=O)(=O)c1ccc(NC(C)=O)cc1`, the inhibition was 0%.

With `CN(CCC1CCOCC1)Cc1cn[nH]c1-c1ccc(-c2ccccc2)cc1`, the inhibition was -1%.

Take `O=C(NC(=S)N1CCN(Cc2ccccc2)CC1)c1ccccc1`: the inhibition was -3%.

In the case of `CCOC(=O)c1c(NC(=O)C(C)Sc2c[nH]c3ccccc23)sc2c1CCC2` (stereo not given), the inhibition is -3%.

For the compound `COc1cc(NC(=S)NCc2ccco2)c(OC)cc1Cl`, the inhibition is -1%.

With `O=C(c1ccc(F)cc1)c1cn(Cc2ccc(F)cc2)c2cc3c(cc2c1=O)OCCO3`, the inhibition was -4%.

For `COc1cc(C)c(S(=O)(=O)N2CCOCC2)c(C)c1C`, the inhibition is -3%.

For `Cc1nnsc1C(=O)N/N=C/c1cccc(C(F)(F)F)c1`, the inhibition was -2%.

Consider `CCOC(=O)c1[nH]c2c(c1-c1ccccc1)C(=O)CC(c1ccc(Cl)cc1)C2` (stereo not given), for which the inhibition is -3%.

On to `COc1ccc(N=C2SC(C(=O)Nc3ccc(F)cc3)CC(=O)N2C)cc1` (stereo not given), for which the inhibition is 0%.

For `CNC(=O)/C(C#N)=C/c1c(F)cccc1Cl`, the inhibition was -2%.

For `CCn1ncc(CNC(=O)C2(C)CC2(Br)Br)c1C` (stereo not given), the inhibition was -4%.

For the compound `Cc1ccc(N(C(=O)C(F)(F)F)C(C(=O)NC2CCCCC2)c2ccncc2)cc1C` (stereo not given), the inhibition is -1%.

Regarding `N#Cc1cccc(Nc2c3c(nc4ccccc24)CCCC3)c1`, the inhibition is 4%.

On to `COc1ccc(Cl)cc1NC(=O)CN(C)Cc1ccc(OC)c(OC)c1`, for which the inhibition is -4%.

As to `NC(=O)CC[C@@H]1NC(=O)[C@H](CO)NC(=O)c2cc([N+](=O)[O-])cc(I)c2NCC[C@@H](C(N)=O)NC1=O`, the inhibition was 0%.

With `O=C(/C=C/c1ccc(N2CCOCC2)cc1)c1ccccc1`, the inhibition is -4%.

Consider `CCCC(C)C(=O)OCC(=O)Nc1c(Br)cc(C)cc1Br` (stereo not given), for which the inhibition was 0%.

Regarding `O=S(=O)(c1ccc(F)cc1)N1CCN(C(=S)NC2CCCC2)CC1`, the inhibition was 0%.

Take `COc1cc2c(cc1NC(=O)COC(=O)/C=C/c1ccccc1)oc1ccccc12`: the inhibition is -7%.

Regarding `Cc1ccc(N(C(=O)c2sc(C)nc2C)C(C(=O)NC(C)(C)C)c2ccncc2)cc1` (stereo not given), the inhibition is -1%.

For the compound `COc1ccc(C(=O)CSc2nnc(NC(=O)C3CC(=O)N(c4cccc(OC)c4)C3)s2)cc1` (stereo not given), the inhibition is -2%.

Turning to `O=C(Nn1c(-c2ccc(Cl)cc2)nc2ccccc2c1=O)c1cccnc1Cl`, the inhibition is 10%.

Regarding `Cc1cc(OCCCN2CCN(Cc3ccccc3)CC2)ccc1[N+](=O)[O-]`, the inhibition is 0%.

As for `COc1ccc(Nc2ncc(F)c(N3CCOCC3)n2)cc1`, the inhibition is -1%.

As for `CCCCCOc1ccc(/C=C/C(=O)NCCc2nc3ccccc3[nH]2)cc1OC`, the inhibition was -7%.

Take `CCCC/C(C)=N/NC(=O)NC1CCCCC1`: the inhibition was -3%.

Regarding `COc1ccnc(Oc2ccccc2)c1-c1ncn[nH]1`, the inhibition is -1%.

In the case of `N=c1n(CCc2ccccc2)c2ccccc2n1Cc1ccccc1F`, the inhibition is -6%.

With `COc1ccccc1NC(=S)N1CCN(C(c2ccccc2)c2ccccc2)CC1`, the inhibition is 1%.

Turning to `O=C(c1ccncc1)N1CCN(c2ccc3ccccc3n2)CC1`, the inhibition is 0%.

Regarding `Cc1ccc(C(=O)Oc2coc(CSc3nnc(NC(=O)c4cccs4)s3)cc2=O)cc1C`, the inhibition is -6%.

Regarding `COc1ccc(NC(=O)C(=O)NCC(=O)Nc2cccc(C(F)(F)F)c2)cc1`, the inhibition was 1%.

For the compound `CCN(CC)C(=O)CS(=O)CC(=O)Nc1cc(OCCOC)c(Cl)cc1Cl` (stereo not given), the inhibition was -1%.

For `Brc1cc(/C=N/n2cnnc2)oc1Br`, the inhibition was -2%.

Turning to `CCc1ccc(CN(C)C(=O)CCc2nnc(-c3ccc(-c4ccccc4)cc3)o2)nc1`, the inhibition is 1%.

`CC(C)N(Cc1ccccc1)C(=O)COC(=O)c1cnccn1`: the inhibition was -1%.

For `COCC(C)n1c(C)cc(C(=O)CSc2cc(C)c3ccccc3n2)c1C` (stereo not given), the inhibition was -6%.

Take `O=C(c1cccs1)n1nc(NCc2ccccc2)nc1NCc1ccccc1`: the inhibition is 0%.

`Cc1ccc(NCc2n[nH]c(=S)n2-c2ccccc2)cc1Cl`: the inhibition was 0%.

With `Cc1cc2nc(C(F)(F)F)cc(-c3cccs3)n2n1`, the inhibition was 0%.

Regarding `O=C1Oc2ccccc2C(=O)/C1=C/c1ccccc1O`, the inhibition is 0%.

For `Cc1ccc(/C=C/C(=O)Nc2cc(S(=O)(=O)N3CCCCCC3)ccc2OCC(F)(F)F)o1`, the inhibition was -2%.

On to `Cc1ccc(C2CC(c3cccc(NS(C)(=O)=O)c3)=NN2S(C)(=O)=O)cc1` (stereo not given), for which the inhibition is -1%.

In the case of `COCCn1c(=O)[nH]c(=O)c2cc(C(=O)c3cc(OC)ccc3O)cnc21`, the inhibition was -3%.
